Compounds with a hit are over-represented: about 7.9% of the library has one in this group of screens.
MARV entry inh: Marburg virus entry inhibition | AID 540276 | 300,000 compounds, 1.8% hits | Marburg virus pseudotyped entry inhibition, cell reporter | Potency, µM (doses to about 37.8 µM), without a hit: at the top dose activity change, negative = inhibition, actives largely listed as inhibitors; calls by dose curve; tested in HEK293 cells; note: potency is the fitted concentration of half-maximal effect
Lassa entry inh: inhibitors of Lassa virus binding or cell entry; Potency, µM (doses to about 37.9 µM), without a hit: top-dose activity change, negative = inhibition, hits mostly inhibitors; AID 540256; Lassa virus pseudotype entry inhibition, cell reporter; 300,000 compounds, 1.2% hits; calls by dose curve; tested in HEK293 cells; note: potency is the fitted concentration of half-maximal effect; nearly all actives have a fitted effect of over 50% in size
HCV inh: blocks hepatitis C virus; Huh7.5.1 HCVcc-Cre infection, luciferase reporter, 44 h; Potency, µM (top dose mostly 41.8 µM), inactives show at the highest dose activity change, negative = inhibition, usual class: inhibitors; 340,000 compounds, 3.4% hits; AID 651820; active = well fitted inhibition curve with a large enough effect; inconclusive = small, poorly fitted or top-dose-only effect, or another doubt; inactive = no such curve, though single readings can be large or run the other way; note: potency is the fitted concentration of half-maximal effect
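After 44 h co-culture of compound, cells and HCVcc-Cre (~0.5 moi), substrate is added for 15 min at room temperature and luciferase measured over 15 sec. Cells were seeded at 1,000/well and pre-cultured 4 h.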
HCMV antiviral: blocks human cytomegalovirus replication; HFF cells, HCMV-luciferase reporter, 72 h; hits give low values; 410,000 compounds, 4.5% hits; AID 1259415; activity change, negative = inhibition, % at 57.5 µM; in the data active = activity change below about -60%; inconclusive = no clear call, values can overlap the other calls; inactive = above about -39%
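After 16 h attachment at 37C, HFF cells received test compound and HCMV-luciferase (1 PFU/cell); reporter luminescence read 72 h later, data normalized against buffer-only and known inhibitor Salinomycin.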
FMDV inh: foot and mouth disease virus antiviral activity. FMDV antiviral cell-based qHTS. Potency, µM (titrated, usually from 57.9 µM), for inactives: at the top dose activity change, negative = inhibition, usual class: inhibitors. AID 1159524. 410,000 compounds, 1.2% hits; calls by dose curve; tested in HEK293T cells; note: read-out not given here; potency is the fitted concentration of half-maximal effect; nearly all actives have a fitted effect of over 45% in size
An asterisk follows results filed as active; ? = inconclusive; . = not tested or not shown; + = active, no number; [ ] = remark or other dose. % is set by controls: 0 for no effect and ±100 for the full control effect.

SMILES | MARV entry inh | Lassa entry inh | HCV inh | HCMV antiviral | FMDV inh
CC(C)(C)CC(C)(C)c1ccc(O)c(Cc2ccc(Cl)cc2Cl)c1 | . | . | -19.2% | -85.9* | 28.2µM*
Cc1cnc(SCCN2CCOCC2)nc1C1CCCN(C(=O)c2cccc3c(C)c(C)[nH]c23)C1 (centres undefined) | . | . | . | . | -19.0%
Cc1[nH]c2ccccc2c1C(=O)CSc1nc2ccccc2c(=O)n1CCCN1CCOCC1 | 11.2µM* | -22.7% | ? | -73.9* | ?
Cn1c(CCN2CCN(c3ccccn3)CC2)nc2cc(NC(=O)COc3ccc(Cl)cc3)ccc21 | . | . | 2.24µM* | -97.1* | 11.2µM*
Cc1cc(NC(=O)CCC(=O)N(Cc2ccco2)C2(C(=O)NC3CCCC3)CCC(C)CC2)no1 (centres undefined) | -18.5%[46.1 µM] | . | 14.1µM* | -12.5 | -7.4%
O=C1CN(S(=O)(=O)c2cccc(C(=O)O)c2)c2ccccc2N1 | ? | 16.0%[46.1 µM] | 18.7% | -10.2 | 41.6%
O=C(O)Cc1csc(NC(=O)c2ccco2)n1 | 1.7% | -2.9% | 0.2% | -6.2 | -1.4%
O=C(Nc1ccc(CN2CCOCC2)cc1)c1ccc(Br)o1 | . | . | 12.3% | 67.4 | 32.9%
Cc1cc(C)cc(C(=O)NCC(=O)N2CCN(C(c3ccccc3)c3ccccc3)CC2)c1 | 12.6µM* | -20.0%[46.1 µM] | -15.2% | 32.6 | 2.9%
C[C@@H]1CN(Cc2ccc3c(c2)CN(Cc2cn[nH]c2-c2ccccc2)CCO3)C[C@H](C)O1 | . | . | . | . | -7.9%
O=C1NC(=O)C2(CCc3ccccc32)N1 (centres undefined) | 0.3% | -1.1% | 18.4% | -0.4 | -7.7%
Nc1c(-c2ccc(Cl)cc2)cnc2c(-c3ccc(F)cc3)cnn12 | . | . | 1.9% | 43.2 | 6.3%
Cc1cccc(CN2CCc3nnc(C(C)NC(=O)C4CCOCC4)n3CC2)c1 (centres undefined) | . | . | . | . | -18.3%
O=C(Nc1ccc(Cl)cc1)Nc1ccc2c(c1)N1CCN=C1S2 | -22.5% | ? | 10µM* | ? | 0.0%
COc1ccc(-c2nc3c(-c4ccccc4)cnn3cc2C)cc1F | ? | -23.4% | -15.1% | -39.5 | 0.0%
C=CCn1cccc(/C=C/C(=O)c2ccc(C(C)(C)C)cc2)c1=S | ? | 16.4µM* | 10µM* | 8.1 | 25.1µM*
O=C(c1cc(-c2ccncc2)nc2ccccc12)N1CCN(c2ccc(N3CCOCC3)nn2)CC1 | 14.6µM* | 44.0%[14.3 µM] | . | 99.4 | -18.4%
NC(=O)Cc1nc(-c2ccc([N+](=O)[O-])cc2)cs1 | -0.8%[46.1 µM] | 1.3%[46.1 µM] | -3.3% | -92.7* | -3.4%
COc1ccc(C2=C(C(C)=O)Sc3nnc(-c4ccc(C)cc4)n3N2C(C)=O)cc1OC | . | ? | . | -98.7* | -28.6%
COC(=O)CCNC(=O)CCc1ccc(S(=O)(=O)N2CCCCCC2)cc1 | . | . | 17.1% | 31.2 | -5.0%
COc1ccc(NC(=O)C2(c3cccs3)CCOCC2)cc1 | . | . | 16.2% | 0.0 | -8.7%
Cc1ccc(-n2[nH]c(C)c(C=Nc3ccc4[nH]c(=O)[nH]c4c3)c2=O)cc1 | ? | ? | 4.3% | 22.9 | 31.6µM*
OCC1(CCOc2ccccc2)CCN(Cc2cn[nH]c2-c2ccc(F)cc2)CC1 | 3.98µM* | -28.5%[46.1 µM] | 0.2% | ? | -26.5%
C[C@H](c1ccccc1)N1C[C@@H](COCc2ccccc2)Oc2cccc(Oc3ccc(F)cc3)c2S1(=O)=O | . | 3.53µM* | . | ? | .
CCOCc1cc(CN2CCN(c3cccc(C(F)(F)F)c3)CC2)c(O)c2ncccc12 | ? | ? | . | -99.6* | ?
SMILES | MARV entry inh | Lassa entry inh | HCV inh | HCMV antiviral | FMDV inh
COc1ccccc1CN(Cc1nc2ccccc2c(=O)[nH]1)S(=O)(=O)c1ccc(C)cc1 | 8.1% | 2.2% | -17.9% | -98.6* | .
Cc1cc(C)c(C(=O)CSc2nnc(N)s2)cc1C | . | . | -25.0% | 7.9 | 6.0%
COc1ccc(S(=O)(=O)Nc2c(C)cc(C)cc2C)c2cccnc12 | . | . | 14.3% | -61.8* | ?
Cc1ccc(C(=O)NC(=S)/C=C2\N(C)c3ccccc3C2(C)C)cc1 | -2.2% | . | 11.2µM* | -68.0* | -26.7%
CCC(=O)NC1=C(NC(C)c2ccccc2)C(=O)c2ccccc2C1=O (centres undefined) | 1.1% | 5.6% | -2.2% | -9.6 | -13.8%
Cc1ccc(S(=O)(=O)Nc2ccc3nc(N)sc3c2)cc1 | -26.2% | -7.8% | 12.6µM* | -88.8* | 40.9%
Cc1ccc(-c2onc(C)c2C)cc1S(=O)(=O)N1CCOc2ccccc21 | . | . | ? | + | 0.0%
CCOC(=O)N/N=C1\C[C@@H](O)[C@@H](O)[C@@H]2[C@@H]3C(=O)N(C4CCCCC4)C(=O)[C@@H]3CC[C@H]12 | -24.9%[14.2 µM] | . | . | . | .
COC(=O)CC=C[C@@H](C)[C@@H](C=NO[C@H](C)c1cn([C@H](CO)Cc2ccccc2)nn1)NS(=O)(=O)c1ccc(C)cc1 | 21.7%[14.2 µM] | ? | . | . | .
Cc1cccc(CC2S/C(=N/c3ccccn3)NC2=O)c1 (centres undefined) | 6.5% | ? | 9.6% | -64.6* | -4.5%
CCn1c(SC)nc2c([nH]c3ccccc32)c1=O | . | -3.7%[46.1 µM] | . | 114.5 | -2.7%
CCC(NC(=S)NC1CCCCC1)c1ccccc1 (centres undefined) | . | . | . | -89.2* | .
Cc1ccc2c(c1)N(CCC(=O)NC(C)C)C(=O)CO2 | ? | 13.0% | 4.0% | -75.8* | 0.0%
Cc1cc(OC(C)C(=O)NCc2cccnc2)c2c(C)c(C)c(=O)oc2c1 (centres undefined) | -1.1%[46.1 µM] | 3.6%[46.1 µM] | 3.5% | -29.7 | -0.5%
COc1ccc(C(=O)Nc2nc(CC(=O)NCCc3cccc(OC)c3)cs2)cc1 | -8.3% | -26.6% | ? | -8.9 | ?
COc1ccccc1-c1cc(C(F)(F)F)nc(S(C)(=O)=O)n1 | ? | ? | ? | -104.3* | 31.6µM*
O=C(Nc1ccc(C(=O)NCC2CCN(Cc3ccccc3F)CC2)cc1)C1=CSCCO1 | . | . | -8.6% | -15.9 | 5.9%
O=C(Cc1ccc(S(=O)(=O)N2CCOCC2)s1)Nc1cc(C(F)(F)F)cc(C(F)(F)F)c1 | . | . | 11.2µM* | -80.4* | 0.0%
O=C1SCCN1N=Cc1ccc([N+](=O)[O-])o1 | ? | ? | 22.4µM* | 50.4 | -16.7%
COc1ccccc1C(=O)Nc1nnc(-c2ccc3c(c2)CCCC3)o1 | . | . | -8.4% | -75.6* | 55.2%
ON=C1c2ccccc2-c2ccccc21 | . | . | ? | 43.3 | 11.2%
C=CCNc1nc(-c2cccc(OC)c2O)nc2ccccc12 | -28.5% | 7.1% | 15.8µM* | 10.9 | -7.7%
COC[C@@H](OC(C)=O)[C@H]1OCc2ccccc2[C@@H]1C=Cc1ccccc1 | 14.2%[14.2 µM] | . | . | . | .
O=C(CCl)N=c1sccn1Cc1ccc(Cl)cc1Cl | ? | ? | 0.562µM* | -99.4* | ?

From PubChem
